Active and inactive are the calls of the source.
How the values were obtained:
[1] = optical density shifts of acrAB sulA E. coli – strain DRC41, OD650, 48 h, E. coli filamentation inducer project, primary screen (AID 1152); settings: higher = more signal, called active from +8 up or from −8 down;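 also: E. coli MC1000 strain DRC41 lacking acrAB efflux pump and sulA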
[2] = probe aLefty1 binding on compound microarray – biochemical, small-molecule microarray, 635/667 nm fluorescence, primary screen (AID 1153); settings: higher = more signal;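 also: score merges spot fluorescence with signal-to-noise ratio from the scanned slide images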
[3] = plasmodial surface anion channel blockers, osmotic lysis – cell-based, P. falciparum Indochina, OD700, 1 h, primary screen (AID 1154); settings: P. falciparum Indochina infected RBC osmotic lysis, higher = more signal, called active from +8 up or from −8 down
[4] = plasmodial surface anion channel blockers, osmotic lysis – cell-based, P. falciparum Indochina, OD700, 2 h, primary screen (AID 1155);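 also: lysis reports solute entry through the parasite surface anion channel PSAC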; settings: P. falciparum Indochina infected erythrocytes, higher = more signal, called active from +8 up or from −8 down
[5] = changes in parasitized red cell lysis, either direction – P. falciparum Indochina, OD700, 3 h, PSAC antagonist project, primary screen (AID 1156); settings: P. falciparum-infected erythrocytes, osmotic lysis, higher = more signal, called active from +8 up or from −8 down
[6] = plasmodial surface anion channel blockers, osmotic lysis – cell-based, P. falciparum Indochina, OD700, 18 h, primary screen (AID 1157); settings: P. falciparum Indochina infected erythrocytes, osmotic lysis OD700, 18 h; higher = more signal, called active from +8 up or from −8 down
[7] = S6 kinase pathway phospho-S6 level changes – cell-based, A549, cytoblot, luminescence, serum-stimulated, primary screen (AID 1158); settings: 5 h, higher = more signal;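 also: serum-stimulated A549 lung adenocarcinoma cells; signal is phosphorylated S6 detected by cytoblot immunostaining with HRP secondary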
[8] = target: NADPH oxidase 2 (Homo sapiens) (UniProt P04839); assay: compounds shifting NOX2 Amplex Red fluorescence – cell-based, HEK293-NOX2, PMA-stimulated, NOX inhibitor project, primary screen (AID 1159); settings: 45 min, higher = more signal, called active from +8 up or from −8 down; also: test concentration not given here
[9] = target: NADPH oxidase 4 (Homo sapiens) (UniProt Q9NPH5); assay: compounds shifting NOX4 Amplex Red fluorescence – cell-based, HEK293-NOX4, tetracycline-induced, NOX inhibitor project, primary screen (AID 1160); settings: HEK293-NOX4, Amplex Red H2O2 fluorescence, 45 min; higher = more signal, called active from +8 up or from −8 down
[10] = target: NADPH oxidase 5 (Homo sapiens) (UniProt Q96PH1); assay: compounds shifting NOX5 Amplex Red fluorescence – cell-based, HEK293-NOX5, NOX inhibitor project, primary screen (AID 1161); settings: HEK293-NOX5, ionomycin, 45 min, higher = more signal
NADPH oxidase 5 (Homo sapiens), sequence (Q96PH1 whole entry, looked up): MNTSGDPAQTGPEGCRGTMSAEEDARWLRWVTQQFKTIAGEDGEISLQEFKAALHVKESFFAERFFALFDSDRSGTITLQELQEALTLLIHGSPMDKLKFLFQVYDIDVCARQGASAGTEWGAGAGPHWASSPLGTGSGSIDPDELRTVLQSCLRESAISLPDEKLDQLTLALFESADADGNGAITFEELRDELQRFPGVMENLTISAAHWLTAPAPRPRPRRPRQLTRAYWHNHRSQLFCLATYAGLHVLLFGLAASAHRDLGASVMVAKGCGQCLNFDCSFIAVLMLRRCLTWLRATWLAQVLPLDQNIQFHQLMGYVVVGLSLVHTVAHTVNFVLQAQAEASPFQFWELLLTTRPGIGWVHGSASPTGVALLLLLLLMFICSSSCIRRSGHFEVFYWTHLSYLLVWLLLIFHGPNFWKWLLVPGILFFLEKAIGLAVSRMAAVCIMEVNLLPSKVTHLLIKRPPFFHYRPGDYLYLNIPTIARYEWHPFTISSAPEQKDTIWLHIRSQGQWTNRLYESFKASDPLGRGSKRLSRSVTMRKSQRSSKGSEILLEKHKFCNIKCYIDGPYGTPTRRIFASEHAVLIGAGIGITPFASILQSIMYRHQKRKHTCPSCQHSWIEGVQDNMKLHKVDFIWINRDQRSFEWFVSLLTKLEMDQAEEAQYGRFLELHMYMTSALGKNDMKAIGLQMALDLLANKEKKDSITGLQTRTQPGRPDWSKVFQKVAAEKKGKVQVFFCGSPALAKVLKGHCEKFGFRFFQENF

NADPH oxidase 2 (Homo sapiens), sequence (P04839 whole entry, looked up): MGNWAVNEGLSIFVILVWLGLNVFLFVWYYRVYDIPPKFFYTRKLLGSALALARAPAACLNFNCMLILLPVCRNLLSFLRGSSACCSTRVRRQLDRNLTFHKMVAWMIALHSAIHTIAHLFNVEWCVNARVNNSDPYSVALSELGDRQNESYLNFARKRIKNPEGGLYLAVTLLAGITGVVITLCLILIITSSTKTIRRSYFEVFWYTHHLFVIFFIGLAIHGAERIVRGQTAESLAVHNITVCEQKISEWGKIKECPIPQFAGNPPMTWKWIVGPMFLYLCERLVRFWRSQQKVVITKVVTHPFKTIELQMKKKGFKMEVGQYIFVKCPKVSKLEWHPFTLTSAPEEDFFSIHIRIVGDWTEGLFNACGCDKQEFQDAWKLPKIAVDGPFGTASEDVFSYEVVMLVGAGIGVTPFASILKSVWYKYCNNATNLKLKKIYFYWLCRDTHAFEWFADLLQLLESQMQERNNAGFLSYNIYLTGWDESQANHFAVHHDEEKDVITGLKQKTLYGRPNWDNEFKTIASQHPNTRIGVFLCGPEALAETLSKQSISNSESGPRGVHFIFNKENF
NADPH oxidase 4 (Homo sapiens), sequence (Q9NPH5 whole entry, looked up): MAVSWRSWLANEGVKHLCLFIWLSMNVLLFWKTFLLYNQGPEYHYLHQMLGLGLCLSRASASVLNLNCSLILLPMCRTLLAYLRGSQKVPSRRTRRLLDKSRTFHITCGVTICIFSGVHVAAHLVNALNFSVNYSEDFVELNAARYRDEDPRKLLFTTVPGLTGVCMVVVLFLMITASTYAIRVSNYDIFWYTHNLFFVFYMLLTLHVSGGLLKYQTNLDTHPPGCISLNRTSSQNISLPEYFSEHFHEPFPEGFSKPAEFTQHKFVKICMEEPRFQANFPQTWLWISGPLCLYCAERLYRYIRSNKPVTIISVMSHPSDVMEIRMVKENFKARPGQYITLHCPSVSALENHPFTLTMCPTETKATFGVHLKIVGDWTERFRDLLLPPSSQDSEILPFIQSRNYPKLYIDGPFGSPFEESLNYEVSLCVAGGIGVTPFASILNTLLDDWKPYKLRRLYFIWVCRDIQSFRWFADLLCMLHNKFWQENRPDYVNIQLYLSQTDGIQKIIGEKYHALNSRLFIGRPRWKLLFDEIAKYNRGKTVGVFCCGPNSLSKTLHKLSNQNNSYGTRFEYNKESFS

| SMILES | z-score [1] | composite z-score [2] | z-score [3] | z-score [4] | z-score [5] | z-score [6] | z-score [7] | z-score [8] | z-score [9] | z-score [10] |
| --- | --- | --- | --- | --- | --- | --- | --- | --- | --- | --- |
| COC(=O)[C@@]1(Cc2ccccc2)[C@H]2c3cc(C(=O)N4CCCC4)n(Cc4ccc(C)o4)c3C[C@H]2CN1C(=O)c1ccccc1 | -1.71 (inactive) | 0.198 | 1.63 (inactive) | 0.547 (inactive) | 0.278 (inactive) | 0.52 (inactive) | -0.504 | -0.254 (inactive) | -0.867 (inactive) | -1.17 |
| O=C1c2ccccc2[C@@]2(Cc3ccccc3N(Cc3ccccc3)C2=O)[C@H](c2ccc(CO)cc2)N1C1CCCCC1 | 0.414 (inactive) | 0.0437 | -0.101 (inactive) | 0.546 (inactive) | 0.105 (inactive) | 0.327 (inactive) | 0.126 | 0.162 (inactive) | -0.143 (inactive) | -0.548 |
| COC(=O)c1ccc(OC)c(/C=C\CC(OC(C)=O)c2ccccc2)c1 (stereo not given) | 0.0491 (inactive) | -0.795 | 8.02 (active) | 0.898 (inactive) | -0.358 (inactive) | 0.303 (inactive) | -0.0878 | 0.0248 (inactive) | 0.415 (inactive) | -1.65 |
| COC(=O)[C@@]1(Cc2ccccc2N=[N+]=[N-])COC(c2ccc(OCCCO)cc2)=N1 | -1.01 (inactive) | 0.933 | 24.3 (active) | 8.54 (active) | 3.35 (inactive) | 1.03 (inactive) | -0.317 | -1.38 (inactive) | -0.156 (inactive) | -1.63 |
| COC(=O)C[C@H]1O[C@]2(C(=O)N(Cc3ccccc3)c3ccc(NC(C)=O)cc32)[C@@H](C)[C@@H]1[Si](C)(C)c1ccc(OC)cc1 | -0.202 (inactive) | -0.179 | 2.19 (inactive) | 0.984 (inactive) | 0.659 (inactive) | 0.304 (inactive) | 0.186 | -0.0156 (inactive) | 0.288 (inactive) | 2.89 |
| O=C1O[C@@H](c2ccccc2)[C@@H](c2ccccc2)N2[C@@H](c3ccc(O)cc3)[C@]3(C(=O)Nc4ccc(C#CC5(O)CCCCCC5)cc43)[C@@H](C(=O)N3CCCCCCC3)[C@H]12 | 0.489 (inactive) | 2.77 | 1.32 (inactive) | 0.836 (inactive) | 1.17 (inactive) | 0.564 (inactive) | 0.181 | 1.1 (inactive) | 1.09 (inactive) | 0.682 |
| CC(C)(C)OC(=O)CC[C@]1(C(=O)N2CCCCC2)N=C(c2ccc(OCCCO)cc2)O[C@H]1c1ccccc1N=[N+]=[N-] | 1.66 (inactive) | 0.19 | 32.1 (active) | 28.8 (active) | 2.17 (inactive) | 7.7 (inactive) | -0.167 | -3.53 (inactive) | 0.976 (inactive) | -1.46 |
| O=c1cccc(CCc2ccccc2)o1 | -1.21 (inactive) | -0.15 | 1.83 (inactive) | 0.584 (inactive) | -0.13 (inactive) | 0.339 (inactive) | -0.467 | 0.378 (inactive) | 0.12 (inactive) | -0.339 |
| CC(C)C(=C=CC[C@H](O)c1ccccc1OCCO)C[C@H](O)c1ccccn1 | 0.843 (inactive) | 0.129 | 4.75 (inactive) | 0.673 (inactive) | 2.42 (inactive) | 0.454 (inactive) | 1.16 | -0.222 (inactive) | -0.323 (inactive) | -1.28 |
| O=C(CCN1CCOCC1)c1cccc(O)c1 | -0.202 (inactive) | 0.154 | 0.205 (inactive) | -1.48 (inactive) | -0.582 (inactive) | -1.68 (inactive) | 0.4 | -2.74 (inactive) | -0.206 (inactive) | 1.72 |
| C=CCOC(=O)[C@H]1[C@@H]2C(=O)O[C@@H](c3ccccc3)[C@@H](c3ccccc3)N2[C@@H](c2ccc(OCCOC(=O)[C@@H]3C[C@@H]4C(=O)NCC(=O)N4[C@@H]3c3ccc(O)cc3)cc2)[C@]12C(=O)Nc1ccccc12 | 2.47 (inactive) | 0.3 | 1.77 (inactive) | -0.0123 (inactive) | 0.708 (inactive) | -0.513 (inactive) | 1.14 | 2.07 (inactive) | 1.31 (inactive) | 1.1 |
| C=CC[C@@]1(C(=O)O)N=C(c2ccc(OCCCO)cc2)O[C@@H]1c1ccccc1N=[N+]=[N-] | 0.232 (inactive) | 0.546 | 33.9 (active) | 32.2 (active) | 2.2 (inactive) | 8.02 (active) | -0.567 | -0.973 (inactive) | 1.14 (inactive) | 0.518 |
| [N-]=[N+]=Nc1ccccc1[C@H]1OC(c2ccc(OCCCO)cc2)=N[C@@]1(CCS(=O)(=O)c1ccccc1)C(=O)O | 0.671 (inactive) | 0.373 | 31.2 (active) | 24.9 (active) | 1.32 (inactive) | 4.75 (inactive) | -0.351 | -2.11 (inactive) | 0.851 (inactive) | -0.73 |
| CC(C)N1C(=O)[C@@]2(c3ccc([N+](=O)[O-])cc3)CC(=O)N(CC34CC5CC(CC(C5)C3)C4)[C@@H]2c2ccc(CO)cc21 | 0.0258 (inactive) | 1.04 | 0.297 (inactive) | 0.328 (inactive) | 0.0625 (inactive) | 0.131 (inactive) | -0.561 | 0.306 (inactive) | -0.0646 (inactive) | 0.607 |
| O=C1C2C=CC(C(O)c3ccc(-c4ccccc4)s3)N(n3cnnc3)C2C(=O)N1Cc1ccccc1 (stereo not given) | -0.613 (inactive) | 0.284 | 2.44 (inactive) | 1.41 (inactive) | 0.605 (inactive) | 0.832 (inactive) | 0.0424 | -0.547 (inactive) | -0.149 (inactive) | -0.918 |
| O=c1oc(-c2ccccc2)nc2cc(Br)ccc12 | 0.311 (inactive) | -0.0099 | 3.27 (inactive) | 0.635 (inactive) | -1.02 (inactive) | 0.845 (inactive) | -0.29 | 0.377 (inactive) | -0.138 (inactive) | -0.291 |
| CCOC(=O)C[C@H]1[C@H](OC(=O)c2ccccc2-c2ccccc2)[C@@H](NC(=O)Cc2ccc(OC)cc2)c2cc(OCCCO)ccc2N1C(=O)c1ccccc1 | -1.14 (inactive) | -0.0877 | 1.57 (inactive) | 0.316 (inactive) | 0.432 (inactive) | 0.208 (inactive) | -0.127 | 1.02 (inactive) | 1.15 (inactive) | -0.26 |
| C=C(COC)C(=O)CC[C@@H](OC(=O)c1cccnc1)c1ccc(CO)o1 | 0.272 (inactive) | -0.0536 | 1.47 (inactive) | 0.145 (inactive) | 0.0755 (inactive) | 0.038 (inactive) | -0.0125 | 1.59 (inactive) | 0.304 (inactive) | 0.21 |
| CCCN1C(=O)[C@]2(COC(c3ccc(OCCCO)cc3)=N2)Cc2ccccc21 | -0.516 (inactive) | 0.0927 | 16.9 (active) | 2.23 (inactive) | 2.31 (inactive) | 0.741 (inactive) | -0.0824 | -0.248 (inactive) | -0.0403 (inactive) | -1.42 |
| C=CC(=C)C1=CCO[C@@H]1[C@H]1CCCN1S(=O)(=O)c1ccccc1[N+](=O)[O-] | 0.279 (inactive) | -0.148 | 2.97 (inactive) | 0.577 (inactive) | 0.544 (inactive) | 0.281 (inactive) | -0.031 | 0.516 (inactive) | 1.06 (inactive) | 0.77 |
| CCCCC=C[C@@H](NC(=O)c1cccs1)c1ccccc1 | -1.05 (inactive) | 0.762 | 4.38 (inactive) | 0.669 (inactive) | 0.66 (inactive) | 1.38 (inactive) | 0.221 | -0.99 (inactive) | -0.568 (inactive) | 1.18 |
| NC(=O)NCC#Cc1ccc2c(c1)[C@]1(C(=O)N2)[C@H](C(=O)N2CCCCCCC2)[C@H]2C(=O)O[C@H](c3ccccc3)[C@H](c3ccccc3)N2[C@@H]1c1ccc(OCCO)cc1 | -0.518 (inactive) | 1.4 | 2.66 (inactive) | 0.66 (inactive) | 0.391 (inactive) | 0.286 (inactive) | -0.378 | 1.35 (inactive) | -1.11 (inactive) | -0.67 |
| CO[C@H]1O[C@H](CO)[C@@H](OC(=O)Nc2ccc3c(c2)OCO3)[C@H](OC(=O)Nc2ccccc2)[C@H]1OC(=O)Nc1ccccc1 | -0.495 (inactive) | 0.227 | 4.11 (inactive) | 0.777 (inactive) | 0.756 (inactive) | 0.421 (inactive) | 0.258 | -6.93 (inactive) | -0.649 (inactive) | -2.08 |
| CCOC(=O)C[C@H]1[C@H](OC(=O)c2ccccc2-c2ccccc2)[C@@H](NC(=O)c2ccc3ccccc3c2)c2cc(OCCCO)ccc2N1C(=O)c1ccc2ccccc2n1 | 0.0514 (inactive) | -0.193 | 4.5 (inactive) | 0.759 (inactive) | -0.62 (inactive) | 0.452 (inactive) | -0.429 | 0.349 (inactive) | 1.08 (inactive) | 0.803 |

From PubChem BioAssay
